Results on eight molecules are retold here after PubChem BioAssay (NCI).

Some test systems named below: DU-145 prostate; K-562 leukemia; MALME-3M melanoma; MDA-MB-231 breast; RXF 393 renal; SF-268 CNS; SF-295 CNS; SF-539 CNS; UACC-257 melanoma; M14 melanoma; HT29 colon; SNB-75 CNS; U251 CNS; PC-3 prostate; SK-MEL-5 melanoma; UACC-62 melanoma; LOX IMVI melanoma; SNB-19 CNS; SK-MEL-28 melanoma.
What all share (assay): NCI-60 one-dose screen, 48 h (100 = growth as untreated, 0 = no growth, -100 = all killed)
What all share (conditions): 10 µM unless noted

Several values for one entry are separate records, joined by “and”; a condition that tells them apart may be missing. Equal entries are not always repeated. Compounds without any hit were thinned out: in the full panel of roughly 83,000, 20% have a hit.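 The endpoint reported here, percent growth, reads 100 for growth as untreated, 0 for no net growth and -100 for all cells dead.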 Activity calls are given as the source filed them. Rule for the calls: active = growth percent below 10; inactive = the rest.

On to `O=C(COc1ccc(/C=C2\C(=O)Nc3ccc(F)cc32)cc1)Nc1ccccc1`, for which the growth in the assay on DU-145 prostate was 104% (inactive); with K-562 leukemia it was 89.6% (inactive); in the assay on MALME-3M melanoma, 102% (inactive); in the assay on MDA-MB-231 breast, 104% (inactive); in the assay with RXF 393 renal, 120% (inactive); in the assay on SF-268 CNS, 95.1% (inactive). Further, the growth with SF-295 CNS is 105% (inactive); in the assay on SF-539 CNS it was 93.8% (inactive); with UACC-257 melanoma it was 104% (inactive); in the assay on M14 melanoma it was 94.4% (inactive); with HT29 colon, 107% (inactive); with SNB-75 CNS, 94.7% (inactive). The growth in the assay with U251 CNS was 94.4% (inactive); in the assay on PC-3 prostate it was 94.9% (inactive); with SK-MEL-5 melanoma, 100% (inactive); with UACC-62 melanoma it was 88.1% (inactive); in the assay on LOX IMVI melanoma, 79.6% (inactive).
Turning to `Cn1cc(-c2nc(N)nnc2-c2c[nH]c3ccc(Br)cc23)c2cc(F)ccc21`, the growth with DU-145 prostate was 96.4% (inactive); with K-562 leukemia, 56.4% (inactive); in the assay on MALME-3M melanoma, 94.2% (inactive); in the assay on MDA-MB-231 breast, 90.2% (inactive); in the assay with RXF 393 renal, 93.6% (inactive); with SF-268 CNS, 86.9% (inactive). Further, the growth with SF-295 CNS is 106% (inactive); in the assay with SF-539 CNS, 95.1% (inactive); in the assay on UACC-257 melanoma it was 109% (inactive); in the assay with M14 melanoma it was 102% (inactive); in the assay on HT29 colon it was 104% (inactive); in the assay with SNB-75 CNS it was 79.9% (inactive). Further, the growth in the assay with SNB-19 CNS is 88% (inactive); in the assay on U251 CNS it was 97.8% (inactive); in the assay with PC-3 prostate, 87.2% (inactive); with SK-MEL-5 melanoma, 91.5% (inactive); with UACC-62 melanoma, 91.7% (inactive); in the assay on LOX IMVI melanoma, 92.3% (inactive). Further, the growth in the assay with SK-MEL-28 melanoma was 101% (inactive).
For `CN1CCN(c2ccc(Nc3nc(NCCNS(=O)(=O)c4ccc(Cl)cc4)c4sccc4n3)cc2)CC1`, the growth was 98.2% (inactive) in the assay with DU-145 prostate; 9.68% (active) in the assay with K-562 leukemia; 105% (inactive) with MALME-3M melanoma; 95% (inactive) in the assay on MDA-MB-231 breast; 41.2% (inactive) in the assay on RXF 393 renal; 70% (inactive) in the assay with SF-268 CNS. The growth was 97.9% (inactive) with SF-295 CNS; 85.5% (inactive) with SF-539 CNS; 87.5% (inactive) with UACC-257 melanoma; 102% (inactive) in the assay with M14 melanoma; 44.3% (inactive) in the assay on HT29 colon; 72.9% (inactive) in the assay on SNB-75 CNS. Also, the growth with SNB-19 CNS is 104% (inactive); in the assay on U251 CNS, 60.1% (inactive); in the assay on PC-3 prostate, 81.8% (inactive); with SK-MEL-5 melanoma, 93.6% (inactive); in the assay with UACC-62 melanoma it was 98.5% (inactive); in the assay with LOX IMVI melanoma, 92% (inactive). In the assay on SK-MEL-28 melanoma, the growth is 94.5% (inactive).
Consider `CC1=C(C)C(=O)C(Nc2cccc(C(=O)OC(C)(C)C)c2)=CC1=O`, for which the growth with DU-145 prostate was 69.9% (inactive); with K-562 leukemia, 77.2% (inactive); in the assay with MALME-3M melanoma, 64.9% (inactive); in the assay with MDA-MB-231 breast it was 66.2% (inactive); in the assay with RXF 393 renal, 73.4% (inactive); in the assay on SF-268 CNS it was 80.5% (inactive). Further, the growth in the assay with SF-295 CNS was 94.3% (inactive); in the assay on SF-539 CNS, 89.9% (inactive); in the assay on UACC-257 melanoma it was 62.5% (inactive); in the assay with M14 melanoma it was 88.3% (inactive); in the assay with HT29 colon, 104% (inactive); in the assay with SNB-75 CNS, 71% (inactive). The growth is 78.2% (inactive) in the assay on SNB-19 CNS; 64.3% (inactive) in the assay on U251 CNS; 76.7% (inactive) with PC-3 prostate; 31.3% (inactive) in the assay on SK-MEL-5 melanoma; 65.6% (inactive) in the assay with UACC-62 melanoma; 47.3% (inactive) with LOX IMVI melanoma. The growth in the assay with SK-MEL-28 melanoma was 96.5% (inactive).
With `O=S1SC(c2ccccc2)=NN1c1cc(F)cc(F)c1` (stereo not drawn), the growth with DU-145 prostate is 57.2% (inactive); in the assay on K-562 leukemia, 22.5% (inactive); with MALME-3M melanoma, 75.5% (inactive); in the assay on MDA-MB-231 breast it was 69.4% (inactive); in the assay with RXF 393 renal, 52.2% (inactive); in the assay on SF-268 CNS, 54.3% (inactive). The growth in the assay on SF-295 CNS is 52.1% (inactive); with SF-539 CNS, 60.6% (inactive); in the assay on UACC-257 melanoma, 69.3% (inactive); in the assay with M14 melanoma it was 20.6% (inactive); in the assay with HT29 colon it was 98.9% (inactive); in the assay on SNB-75 CNS it was 74.9% (inactive). Further, the growth in the assay with SNB-19 CNS was 49.8% (inactive); with U251 CNS, 20.3% (inactive); with PC-3 prostate, 13.3% (inactive); in the assay on SK-MEL-5 melanoma, 50.4% (inactive); in the assay with UACC-62 melanoma, 29.1% (inactive); in the assay on LOX IMVI melanoma, 38.1% (inactive). Moreover, the growth in the assay with SK-MEL-28 melanoma was 46.4% (inactive).
Take `C/C=C/CC(C)C(O)[C@H](NC(=O)[C@@H]1CCCN1C(=O)[C@](C)(CC)NC(=O)CCCCCCCCC)C(=O)N[C@@](C)(CC)C(=O)N[C@@H](CCC(N)=O)C(=O)N[C@H](CCC(N)=O)C(=O)NC(C)(C)C(=O)NC(C)(C)C(=O)N[C@@H](CCC(N)=O)C(=O)N[C@H](CC(C)C)C(=O)N[C@H](CO)CC(C)C` (stereo partly drawn): the growth was -21.7% (active) and -48.7% (active) in the assay with DU-145 prostate; 14.5% (inactive) and 10.4% (inactive) in the assay on K-562 leukemia; 29.9% (inactive) and -95.9% (active) with MALME-3M melanoma; 63.4% (inactive) and -96% (active) with MDA-MB-231 breast; 0.95% (active) and -63% (active) in the assay on RXF 393 renal; 20.8% (inactive) and -63.8% (active) in the assay on SF-268 CNS. The growth in the assay with SF-295 CNS was 11.3% (inactive) and -81.6% (active); in the assay with SF-539 CNS, 39.5% (inactive) and -100% (active); with UACC-257 melanoma, 21.1% (inactive) and -71.1% (active); in the assay on M14 melanoma it was 54.7% (inactive) and -71.4% (active); in the assay with HT29 colon, 89.8% (inactive) and -25% (active); with SNB-75 CNS, 13.1% (inactive) and -93.4% (active). Further, the growth with SNB-19 CNS is 65.8% (inactive) and -98.1% (active); in the assay with U251 CNS, 61.2% (inactive) and -77.9% (active); with PC-3 prostate it was 69.8% (inactive) and -63.6% (active); in the assay on SK-MEL-5 melanoma, 7.02% (active) and -81.2% (active); in the assay on UACC-62 melanoma it was 73.8% (inactive) and -86.4% (active); in the assay on LOX IMVI melanoma, 40.1% (inactive) and -86.6% (active). The growth with SK-MEL-28 melanoma was -42.7% (active) and -100% (active).
Consider `CCCCOc1ccc(S(=O)(=O)N2CCN(c3nc(C)cc(N4CCOCC4)n3)CC2)cc1`, for which the growth with DU-145 prostate is 16.6% (inactive); in the assay on K-562 leukemia, 44.3% (inactive); with MALME-3M melanoma, 107% (inactive); with MDA-MB-231 breast it was 3.79% (active); with RXF 393 renal, 85% (inactive); in the assay with SF-268 CNS, 3.91% (active). The growth is -22.5% (active) in the assay on SF-295 CNS; 75.9% (inactive) in the assay on SF-539 CNS; -47.2% (active) in the assay on UACC-257 melanoma; -15.9% (active) in the assay on M14 melanoma; -35.5% (active) in the assay on HT29 colon; 2.51% (active) in the assay on SNB-75 CNS. The growth in the assay with U251 CNS is 18.8% (inactive); in the assay on PC-3 prostate, 36.4% (inactive); with SK-MEL-5 melanoma it was 84% (inactive); with UACC-62 melanoma, -23.6% (active); in the assay with LOX IMVI melanoma, -71.5% (active); in the assay on SK-MEL-28 melanoma it was -2.33% (active).
As to `COc1cc(-c2nc(-c3ccccc3)[nH]c2-c2ccnc(NCCCNS(=O)(=O)c3ccc(C)cc3)n2)ccc1F`, the growth in the assay on DU-145 prostate is 86.7% (inactive); in the assay on K-562 leukemia, 58.9% (inactive); in the assay on MALME-3M melanoma it was 100% (inactive); in the assay with MDA-MB-231 breast, 91.7% (inactive); in the assay on RXF 393 renal, 82.7% (inactive); in the assay with SF-268 CNS, 80.2% (inactive). Further, the growth with SF-295 CNS was 99.6% (inactive); in the assay with SF-539 CNS, 89.4% (inactive); in the assay with UACC-257 melanoma, 99.7% (inactive); with M14 melanoma it was 77.7% (inactive); with SNB-75 CNS it was 105% (inactive); in the assay with SNB-19 CNS, 104% (inactive). Further, the growth in the assay on U251 CNS was 88.6% (inactive); in the assay on PC-3 prostate, 55% (inactive); in the assay on SK-MEL-5 melanoma, 84.4% (inactive); with UACC-62 melanoma, 97.5% (inactive); in the assay with LOX IMVI melanoma, 83.4% (inactive); in the assay with SK-MEL-28 melanoma, 101% (inactive).
